Spn MK inh – inhibitors of Streptococcus pneumoniae mevalonate kinase; purified MK, PK/LDH-coupled NADH absorbance 340 nm; AID 555; hit rate 0.48% among 65,000; inhibition, % at 10 µM;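 active = ranked among the strongest by inhibition in the single 10 µM screen, a fixed top-ranked set picked for dose follow-up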
Spn DPM-DC inh – inhibitors of Streptococcus pneumoniae diphosphomevalonate decarboxylase; calls only at 10 µM; hit rate 0.49% among 65,000; purified DPM-DC, PK/LDH coupled NADH fluorescence;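 active = the 320 compounds with the highest percent inhibition in the single-dose primary screen, excluding strongly autofluorescent ones, cut at about 32% in these data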;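 note: kinetic rate of NADH fluorescence loss reporting ADP formed by the decarboxylase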
PMK inhibit – blocks S. pneumoniae phosphomevalonate kinase | purified PMK, PK/LDH-coupled NADH absorbance 340 nm | inhibition, % at 10 µM | hit rate 0.49% among 65,000 | AID 539;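 active = top-ranked compounds by inhibition in the single 10 µM screen, taking a fixed number of the strongest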
NADH enzymes – inhibition of NAD/NADH coupling enzymes, library profiling. coupled PK/LDH NADH assays, four targets. IC50, µM (titrated, usually from 10 µM). hit rate 0.02% among 65,000. AID 774;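 active = single-dose screening hits from any of four coupled enzyme assays that gave an IC50 when retested across doses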;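 note: the DPM-DC format reads NADH fluorescence rather than 340 nm absorbance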
Fluor 339 460 – intrinsic fluorescence of library compounds, ex339/em460 – biochemical, MLSMR library, data from DPM-DC assay, artefact control, profiling panel | compound autofluorescence, ex339/em460 nm, NADH buffer; active compounds read high; 1 = no-compound wells, NADH background | fluorescence fold increase at 10 µM | hit rate 5.5% among 65,000 | AID 709;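 active = at 10 µM, mean starting fluorescence two-fold or more over control wells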;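 note: signal is the first read of a kinetic run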
A340 absorber – compound absorbs light at 340 nm; 65,000 tested, under 10 active; AID 708; compound absorbance at 340 nm, fold over control; fold change at 10 µM;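 active = at 10 µM dose, initial 340 nm absorbance at least 2 fold that of control wells; inactive = change under 2 fold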;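 note: initial absorbance extrapolated from kinetic A340 decline of NADH oxidation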
Numbers stand for hits. Hits are enriched below; roughly 6.3% of the tested compounds scored in any of these assays.

Cc1ccc(N2C(=O)CSC2c2cccnc2)cc1F (stereo not drawn) was read as Spn MK inh inactive, Spn DPM-DC inh inactive, PMK inhibit inactive, NADH enzymes inactive, Fluor 339 460 inactive and A340 absorber inactive.
For COc1cc(CNC2CCCC2)cc(OC)c1 the results were Spn MK inh 41, Spn DPM-DC inh inactive, PMK inhibit inactive, NADH enzymes inactive, Fluor 339 460 inactive and A340 absorber inactive.
For CCOC(=O)N1CCN(C(=O)CCSc2ccccc2)CC1 the results were Spn MK inh inactive, Spn DPM-DC inh inactive, PMK inhibit inactive, NADH enzymes inactive, Fluor 339 460 inactive and A340 absorber inactive.
CCOC(=O)c1cnc(SCC(=O)Nc2ccc(NC(=O)CC)c(OC)c2)nc1N was read as Spn MK inh inactive, Spn DPM-DC inh inactive, PMK inhibit inactive, NADH enzymes inactive, Fluor 339 460 inactive and A340 absorber inactive.
Cn1c(SCCOc2cccc(Cl)c2)nnc1-c1ccncc1 was read as Spn MK inh 90.0, Spn DPM-DC inh inactive, PMK inhibit inactive, NADH enzymes inactive, Fluor 339 460 inactive and A340 absorber inactive.
For COc1cc2c(OC)cccc2cc1C(=O)O the results were Spn MK inh inactive, PMK inhibit inactive, NADH enzymes inactive, Fluor 339 460 2.92 and A340 absorber inactive.
`CCOC(=O)C1=C(C)NC2=C(C(=O)CCC2)C1c1cccs1` (stereo not drawn) gave Spn MK inh inactive, Spn DPM-DC inh inactive, PMK inhibit inactive, NADH enzymes inactive, Fluor 339 460 inactive and A340 absorber inactive.
`COc1ccccc1NC(=O)CSc1nc(O)cc(=O)n1-c1ccccc1OC` gave Spn MK inh inactive, Spn DPM-DC inh active, PMK inhibit inactive, NADH enzymes inactive, Fluor 339 460 inactive and A340 absorber inactive.
`COc1ccccc1CN(Cc1cc2cc(C)cc(C)c2[nH]c1=O)Cc1nnnn1CC1CCCO1` (stereo not drawn) gave Spn MK inh inactive, Spn DPM-DC inh inactive, PMK inhibit 26, NADH enzymes inactive, Fluor 339 460 inactive and A340 absorber inactive.
For CCOC(=O)c1ccccc1NC(=O)CSc1nnc(Cc2cccn2C)n1-c1ccc(C)cc1 the results were Spn MK inh inactive, Spn DPM-DC inh inactive, PMK inhibit inactive, NADH enzymes inactive, Fluor 339 460 2.01 and A340 absorber inactive.
`COc1ccc(-c2nnc3sc(-c4c(OC)cccc4OC)nn23)cc1` gave Spn MK inh inactive, Spn DPM-DC inh inactive, PMK inhibit inactive, NADH enzymes inactive, Fluor 339 460 inactive and A340 absorber inactive.
For C=CCn1c(COc2cccc3ccc(C)nc23)nnc1SCC(N)=O the results were Spn MK inh inactive, Spn DPM-DC inh inactive, PMK inhibit inactive, NADH enzymes inactive, Fluor 339 460 inactive and A340 absorber inactive.
Screening O=C(Nc1ccc(F)cc1)C1CCCCC1 returned Spn MK inh inactive, Spn DPM-DC inh inactive, PMK inhibit inactive, NADH enzymes inactive, Fluor 339 460 inactive and A340 absorber inactive.
Cc1ccc(CNc2ccc(N3CCOCC3)c(C(=O)O)c2)s1 was read as Spn MK inh inactive, Spn DPM-DC inh inactive, PMK inhibit inactive, NADH enzymes inactive, Fluor 339 460 2.4 and A340 absorber inactive.
CN1/C(=N\O)c2cccc3cccc1c23 was read as Spn MK inh inactive, Spn DPM-DC inh inactive, PMK inhibit inactive, NADH enzymes inactive, Fluor 339 460 2.21 and A340 absorber inactive.
Screening CCOC(=O)C1CCCN(Cc2ccc3c(c2)OCO3)C1 (stereo not drawn) returned Spn MK inh inactive, Spn DPM-DC inh inactive, PMK inhibit inactive, NADH enzymes inactive, Fluor 339 460 inactive and A340 absorber inactive.
Screening Cc1cc(NC(=O)CSc2ccc3c(c2)OCCO3)no1 returned Spn MK inh inactive, Spn DPM-DC inh inactive, PMK inhibit inactive, NADH enzymes inactive, Fluor 339 460 inactive and A340 absorber inactive.
COCCCNC(=O)CN(C1CCCCC1)S(=O)(=O)c1ccc(C)cc1 was read as Spn MK inh inactive, Spn DPM-DC inh inactive, PMK inhibit 30.0, NADH enzymes inactive, Fluor 339 460 inactive and A340 absorber inactive.
For COc1ccc(OC)c(NC(=O)CNC(=O)Cn2ccc3ccccc3c2=O)c1 the results were Spn MK inh inactive, Spn DPM-DC inh inactive, PMK inhibit 30, NADH enzymes inactive, Fluor 339 460 inactive and A340 absorber inactive.
Screening CC(=O)c1cccc(NC(=O)c2cc3nc(C)cc(C)n3n2)c1 returned Spn MK inh inactive, Spn DPM-DC inh inactive, PMK inhibit inactive, NADH enzymes inactive, Fluor 339 460 2.45 and A340 absorber inactive.
CC12C=CC3(CN(Cc4ccccc4)C(=O)C3C1C(=O)NC1CC1)O2 (stereo not drawn) was read as Spn MK inh inactive, Spn DPM-DC inh inactive, PMK inhibit 28, NADH enzymes inactive, Fluor 339 460 inactive and A340 absorber inactive.
For Cc1cc2n(n1)C(c1cn(-c3ccccc3)nc1C)Nc1ccccc1-2 (stereo not drawn) the results were Spn MK inh inactive, Spn DPM-DC inh inactive, PMK inhibit inactive, NADH enzymes inactive, Fluor 339 460 2.15 and A340 absorber inactive.
O=S(=O)(NCCc1ccccn1)c1ccc(F)c(F)c1 was read as Spn MK inh inactive, Spn DPM-DC inh inactive, PMK inhibit inactive, NADH enzymes inactive, Fluor 339 460 inactive and A340 absorber inactive.
For CCCn1nc(-c2ccccc2)c2nc3ccccc3nc21 the results were Spn MK inh inactive, Spn DPM-DC inh inactive, PMK inhibit inactive, NADH enzymes inactive, Fluor 339 460 2.4 and A340 absorber inactive.
For Cc1ccc2nc(NC(=O)c3ccc(Cl)s3)sc2c1 the results were Spn MK inh inactive, PMK inhibit inactive, NADH enzymes inactive, Fluor 339 460 2.1 and A340 absorber inactive.
CC(C)c1nc(=S)n(-c2ccccc2)[nH]1 was read as Spn MK inh 44, Spn DPM-DC inh inactive, PMK inhibit inactive, NADH enzymes inactive, Fluor 339 460 inactive and A340 absorber inactive.
Screening C=CCc1cccc2cc(C(=O)N(CC)CC)c(=O)oc12 returned Spn MK inh inactive, Spn DPM-DC inh inactive, PMK inhibit inactive, NADH enzymes inactive, Fluor 339 460 inactive and A340 absorber inactive.
For CN(C)c1ccc(-c2nc3ccccc3n2C)cc1 the results were Spn MK inh inactive, PMK inhibit 25, NADH enzymes inactive, Fluor 339 460 3.6 and A340 absorber inactive.
For CCOc1cc(NC(=O)c2cnccn2)c(OCC)cc1NC(=O)c1ccc(OC)cc1 the results were Spn MK inh inactive, Spn DPM-DC inh inactive, PMK inhibit inactive, NADH enzymes inactive, Fluor 339 460 inactive and A340 absorber inactive.
`Cc1cccc(C)c1NC(=O)c1ccc(-n2cnnn2)cc1` gave Spn MK inh inactive, Spn DPM-DC inh inactive, PMK inhibit inactive, NADH enzymes inactive, Fluor 339 460 inactive and A340 absorber inactive.
Screening Cc1cccc(NC(=O)c2sc3nc(-c4ccc(F)cc4)cn3c2C)n1 returned Spn MK inh inactive, PMK inhibit inactive, NADH enzymes inactive, Fluor 339 460 4.5 and A340 absorber inactive.
